Screens (PubChem)
Most compounds without a hit are left out; they make up all but 7.2% or so of the library.
HEK cytotox – kills HEK 293 cells; HEK 293 viability, ATP luminescence (CellTiter-Glo), 48-72 h; Potency, µM (titrated, usually from 115 µM), usual class: inhibitors; 94,000 tested, 6.6% active; AID 1345083; further: nearly all actives have a fitted effect of over 60% in size
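HEK 293 cells seeded at 250 cells/well were exposed to compound for 48 or 72 hr at 37 degree Celsius. Viability taken as ATP content by CellTiter-Glo luminescence.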
HEK293 viab – cell viability loss counter-screen. 150,000 tested, 0.12% active. HEK-293-SNCA-luc viability, GF-AFC fluorescence, 24 h. Potency, µM (series often up to 57.1 µM), most hits filed as cytotoxic. AID 1671193; further: nearly all actives have a fitted effect of over 30% in size
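Cytotoxicity counterscreen: after 24 h compound treatment of genome-edited SNCA-luciferase HEK-293 cells, live-cell protease substrate GF-AFC read by fluorescence after 30 min; activity scaled between DMSO (0%) and medium-only (-100%), curves Hill-fitted.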
Luciferase inh – Photinus pyralis luciferase inhibition; purified P. pyralis luciferase, luminescence, biochemical; Potency, µM (titrated, usually from 115 µM), hits mostly inhibitors; 76,000 tested, 2.5% active; AID 1347043; further: nearly all actives have a fitted effect of over 65% in size
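Inhibitors were tested against purified firefly luciferase in a biochemical, low-substrate format (both substrates at 10uM) and luminescence measured with a CCD imager.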
SNCA expr inh – inhibitors of alpha-synuclein (SNCA) gene expression; 140,000 tested, 0.17% active; AID 1671194; Potency, µM (highest dose often 57.2 µM), usual class: inhibitors; HEK-293 SNCA-luciferase knock-in, luminescence, 24 h; further: nearly all actives have a fitted effect of over 45% in size
3T3 cytotox – cytotoxic compounds in NIH 3T3 cells. NIH 3T3 viability, CellTiter-Glo ATP luminescence, 48-72 h. Potency, µM (top dose mostly 96.7 µM), usual class: inhibitors. 94,000 tested, 4.3% active. AID 1345082; further: nearly all actives have a fitted effect of over 55% in size
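First NIH 3T3 cells are plated at 400 cells/well; next compound is pinned in; then plates incubate 48 or 72 hr at 37 °C; finally CellTiter-Glo is added and luminescence read after 10 min.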
hNpr1 antagonist – antagonists of human natriuretic peptide receptor Npr1; P16066; HEK293 hNpr1 GloSensor cGMP, ANP-stimulated luminescence; Potency, µM (highest dose often 46.3 µM), hits mostly inhibitors; 76,000 tested, 1.6% active; AID 1347048; calls by dose curve; further: nearly all actives have a fitted effect of over 60% in size
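HEK293 cells stably expressing human Npr1 and cGMP GloSensor pGS-40F, loaded 2 h with 2% GloSensor reagent, given compound 30 min at room temperature. Luminescence read before and 20 min after 0.1 nM hNppA.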
Npr1 antag conf – confirmation of human Npr1 natriuretic peptide receptor antagonists | shares compounds with hNpr1 antagonist | HEK293 hNpr1 cGMP GloSensor luminescence, ANP-stimulated | Potency, µM (series often up to 57.6 µM), actives largely listed as inhibitors | 1,400 tested, 76% active; calls by dose curve; further: nearly all actives have a fitted effect of over 70% in size
Npr2 selectivity – hNpr2 antagonism, selectivity versus Npr1; shares compounds with hNpr1 antagonist; HEK293 hNpr2 GloSensor cGMP luminescence, CNP-stimulated; Potency, µM (top dose mostly 57.6 µM), hits mostly inhibitors; 1,400 tested, 67% active; AID 1347046; calls by dose curve; further: nearly all actives have a fitted effect of over 70% in size
FLuc inh counter – counter-screen for Npr1 antagonists: firefly luciferase inhibitors | shares compounds with hNpr1 antagonist | purified FLuc enzyme, luminescence, Km substrate | Potency, µM (highest dose often 57.6 µM), hits mostly inhibitors | 1,400 tested, 0.7% active | AID 1347047
GloSensor ctrl – counter-screen for Npr1 antagonists: GloSensor control cell line; shares compounds with hNpr1 antagonist; 1,400 tested, 69% active; HEK293 GloSensor cGMP, SNP-stimulated, luminescence; Potency, µM (series often up to 57.6 µM), actives largely listed as inhibitors; calls by dose curve; further: nearly all actives have a fitted effect of over 70% in size
Each line names hits and unclear results; the compound was inactive in the other large screens (follow-up assays come after a bar, where shown). Unless noted, the call rests on the fitted dose curve; in most records, active means well fitted curve in the direction sought with a large enough effect; inconclusive means small, poorly fitted or top-dose-only effect, or another doubt; inactive means no such curve, though single readings can be large; an effect the other way counts as inactive or inconclusive.

COc1ccc(N2Cc3c(ncnc3N3CCC(Cc4ccccc4)CC3)N(C)CC2=O)cc1	HEK cytotox inconclusive, HEK293 viab inconclusive, 3T3 cytotox inconclusive
O=C(Cn1cccc1-c1nc(-c2ccc(F)cc2)no1)Nc1ccccc1	none
COc1ccc(CN2C(=O)COC[C@H]2C(=O)NCc2ccc(Cl)cc2)c(OC)c1	none
O=C(CCc1ccccc1)N1CCC(c2nc(C3CCOCC3)no2)C1 (configuration not stated)	none | Npr1 antag conf inactive | Npr2 selectivity inactive | FLuc inh counter inactive | GloSensor ctrl inactive
COC(=O)[C@@H]1Cc2ncn(Cc3ccc(Cl)cc3)c2CN1C(=O)c1ccc(C(F)(F)F)cc1	HEK cytotox inconclusive, 3T3 cytotox inconclusive | Npr1 antag conf inconclusive | Npr2 selectivity inactive | FLuc inh counter inactive | GloSensor ctrl inconclusive
COCCn1c(CO)nnc1C1CC(NC(=O)c2c(C)noc2C)C1 (configuration not stated)	none
COc1ccc(-c2noc(CC3CCN(C(=O)c4ccc(OC)nc4OC)CC3)n2)cc1	HEK cytotox 20µM, SNCA expr inh inconclusive, 3T3 cytotox inconclusive, hNpr1 antagonist 3.98µM | Npr1 antag conf 5.44µM | Npr2 selectivity 8.62µM | FLuc inh counter inactive | GloSensor ctrl 6.11µM
O=C(Nc1ccc(Cl)cc1Cl)c1c[nH]c2cccnc12	HEK cytotox inconclusive, HEK293 viab inconclusive, 3T3 cytotox inconclusive (no result: Luciferase inh, hNpr1 antagonist) | Npr1 antag conf 21µM | Npr2 selectivity 14µM | FLuc inh counter 0.96µM | GloSensor ctrl inconclusive
O=C(Nc1ccc(F)cc1)C1CCN(c2cc(C(F)(F)F)ncn2)CC1	hNpr1 antagonist inconclusive | Npr1 antag conf 21.7µM | Npr2 selectivity inconclusive | FLuc inh counter inactive | GloSensor ctrl 24.3µM
CC(NC(=O)NC1CCN(Cc2ccc(-c3ccsc3)cc2)C1)c1ccccc1 (configuration not stated)	none (no result: Luciferase inh, hNpr1 antagonist)
Cc1nn2c(c1-c1ccccc1Oc1ccccc1)N(CC1CC1)CCC2	HEK cytotox 28.2µM, HEK293 viab inconclusive, SNCA expr inh inconclusive, 3T3 cytotox 31.6µM, hNpr1 antagonist inconclusive | Npr1 antag conf 39.6µM | Npr2 selectivity 35.3µM | FLuc inh counter inactive | GloSensor ctrl 39.6µM
CCc1ccc(C(=O)N2CCC(Cc3nc(-c4ccc(OC)cc4)no3)CC2)cc1	HEK cytotox inconclusive, 3T3 cytotox inconclusive, hNpr1 antagonist 3.55µM | Npr1 antag conf 6.11µM | Npr2 selectivity 9.68µM | FLuc inh counter inactive | GloSensor ctrl 6.85µM
O=C(NCc1ccccc1)c1csc(N2CCN(c3ccc(Cl)cc3)CC2)n1	HEK cytotox inconclusive, HEK293 viab inconclusive, SNCA expr inh inconclusive, hNpr1 antagonist 11µM | Npr1 antag conf 22µM | Npr2 selectivity 22µM | FLuc inh counter inactive | GloSensor ctrl 22µM
CC(=O)NC1CCN(C(=O)c2ccc(-c3cncnc3)cc2)CC1	none (no result: Luciferase inh, hNpr1 antagonist)
CC(=O)Nc1ccccc1-c1c(C)nn2c1N(Cc1ccccc1)CCC2	HEK cytotox inconclusive, 3T3 cytotox inconclusive
Cc1nn(C)c(C)c1CCC(=O)N1CCC(Cc2noc(-c3ccc(F)cc3)n2)C1 (configuration not stated)	HEK cytotox inconclusive, 3T3 cytotox inconclusive, hNpr1 antagonist 16µM | Npr1 antag conf 27µM | Npr2 selectivity inconclusive | FLuc inh counter inactive | GloSensor ctrl 34µM
O=C(NCc1ccccc1Cl)c1csc(N2CCN(c3ccc(F)cc3)CC2)n1	HEK cytotox inconclusive, HEK293 viab inconclusive, SNCA expr inh inconclusive, 3T3 cytotox inconclusive, hNpr1 antagonist 11µM | Npr1 antag conf 22µM | Npr2 selectivity 22µM | FLuc inh counter inactive | GloSensor ctrl 19µM
CCN(Cc1cccc2cnccc12)CC1CCCN(CCc2cccc(F)c2)C1 (configuration not stated)	HEK cytotox 18µM, HEK293 viab inconclusive, SNCA expr inh inconclusive, 3T3 cytotox 40µM, hNpr1 antagonist inconclusive | Npr1 antag conf 24µM | Npr2 selectivity 19µM | FLuc inh counter inactive | GloSensor ctrl inactive
O=C(NCc1ccc(Cl)cc1)c1noc(-c2ccc(F)cc2)n1	HEK cytotox inconclusive
Cc1ncsc1C1N(C2CCN(S(=O)(=O)c3ccccc3)CC2)C(=O)C12CCCC2 (configuration not stated)	HEK cytotox inconclusive, SNCA expr inh inconclusive
CN(Cc1cccnc1)c1nc2c(c(=O)[nH]1)CCN(Cc1ccccc1F)CC2	HEK cytotox inconclusive, 3T3 cytotox inconclusive
COc1ccccc1-c1ccc(C(=O)N2CCC(NC(C)=O)CC2)cc1	HEK cytotox inconclusive (no result: Luciferase inh, hNpr1 antagonist)
Cc1ccc(NC(=O)CN2C(=O)NC(c3ccc(Cl)cc3)C3=C2COC3=O)c(Cl)c1 (configuration not stated)	HEK cytotox 45µM, 3T3 cytotox inconclusive, hNpr1 antagonist inconclusive | Npr1 antag conf inconclusive | Npr2 selectivity inactive | FLuc inh counter inactive | GloSensor ctrl inactive
O=C(NC1CCCCC1)N[C@H]1[C@H](O)[C@@H](N2CCC(Cc3ccccc3)CC2)[C@@H]2OC[C@H]1O2	HEK cytotox inconclusive, 3T3 cytotox inconclusive
CC(C)CC(=O)N[C@H](C)c1c(-c2ccc(F)cc2)noc1C(=O)O	none
CNC(=O)c1cc(Nc2nnc(-c3ccc(O)cc3)c3ccccc23)ccc1OC	none (no result: HEK cytotox, Luciferase inh, 3T3 cytotox, hNpr1 antagonist)
